# Data: PubChem BioAssay
# Activity calls are given as the source filed them. Rule as the data show it, unless noted: active = inhibition above about 80%; inactive = the rest.
# What was measured:
# [1] = growth inhibition, single agent or in combination, cell-based, chromothripsis tumors, cisplatin or BGB combos (AID 1671449); conditions: LFS_MB_P medulloblastoma cells;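 also: cells exposed for 96 hours; 0% = vehicle DMSO and 100% = killing by high DMSO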
# [2] = growth inhibition, single agent and combos, cell-based, chromothripsis tumors, cisplatin or BGB combos (AID 1671450); conditions: HDN33 neuroblastoma cells, stronger effect = higher value;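 also: cells exposed to compound for four days; 0% = vehicle DMSO and 100% = cell killing by high DMSO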
# [3] = growth inhibition, single agents and combos, ICB984, cell-based, cisplatin or BGB combos, synergistic combos for chromothripsis tumors (AID 1671451; call rule not given here;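 also: cells exposed for 96 hours before readout; 0% = vehicle DMSO and 100% = killing by high DMSO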); conditions: ICB984 medulloblastoma cells, drug combinations, stronger effect = higher value
# [4] = growth inhibition, single agents and combos, LFS_MB_1R, cell-based, cisplatin or BGB combos, synergistic combos for chromothripsis tumors (AID 1671452); conditions: LFS_MB_1R medulloblastoma cells, stronger effect = higher value;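 also: cells exposed for 96 hours before readout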
# [5] = growth inhibition, single agents and combos, HTB85, cell-based, BGB or cisplatin IC20 combos, synergistic combos for chromothripsis tumors (AID 1671453); conditions: HTB85 osteosarcoma cells, drug combinations, stronger effect = higher value;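 also: cells exposed for 96 hours before readout; 0% = vehicle DMSO and 100% = high DMSO killing control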
# [6] = growth inhibition, single agents and combos, CRL2098, cell-based, BGB or cisplatin IC20 combos, synergistic combos for chromothripsis tumors (AID 1671454); conditions: CRL2098 osteosarcoma cells, drug combinations, stronger effect = higher value;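 also: cells exposed for 96 h before readout; 0% = vehicle DMSO and 100% = killing by high DMSO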
# [7] = growth inhibition, single agents and combos, HD-MB03, cell-based, BGB or cisplatin IC20 combos, synergistic combos for chromothripsis tumors (AID 1671455; in the data active = inhibition above about 83%;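 also: 0% = vehicle DMSO and 100% = high DMSO as cytotoxic control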); conditions: HD-MB03 medulloblastoma cells, stronger effect = higher value
# [8] = growth inhibition, single agents and combos, UWB1.289, cell-based, BGB or cisplatin combos, synergistic combos for chromothripsis tumors (AID 1671456); conditions: UWB1.289 ovarian carcinoma cells, stronger effect = higher value;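 also: cells exposed to compound for four days; 0% = vehicle DMSO and 100% = killing by high DMSO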
# [9] = growth inhibition, single agents and combos, LFS_MB_2R, cell-based, cisplatin combos, synergistic combos for chromothripsis tumors (AID 1671457); conditions: LFS_MB_2R medulloblastoma cells, stronger effect = higher value;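 also: cells exposed to compound for four days before readout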
# [10] = growth inhibition, MDA-MB-436, cell-based, BGB or cisplatin combos, synergistic combos for chromothripsis tumors (AID 1671458; call rule not given here;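 also: cells exposed for 96 hours; 0% = vehicle DMSO and 100% = killing by high DMSO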); conditions: MDA-MB-436 breast carcinoma growth inhibition, drug combinations, stronger effect = higher value
# [11] = UWB1.289_BRCA1 ovarian cancer growth, cell-based, BGB or cisplatin combinations (AID 1671459); conditions: UWB1.289 BRCA1 ovarian carcinoma, drug combinations, stronger effect = higher value
# [12] = drug combination toxicity in non-malignant astrocytes – cell-based, BGB or cisplatin IC20 combos, cytotoxicity control for chromothriptic childhood tumor combination screen (AID 1671460); conditions: Human astrocytes, viability inhibition, drug combinations, at 0.5 µM, stronger effect = higher value;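 also: cells exposed to compounds for 96 hours before viability readout; 0% = vehicle and 100% = killing control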
# [13] = BT084 cell growth, single and combined drugs, ICGC_MB145, cisplatin and BGB IC40 combos (AID 1671461); conditions: BT084 medulloblastoma cells, drug combinations, stronger effect = higher value;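 also: cells exposed to drugs for 96 hours; 0% = vehicle DMSO and 100% = high DMSO full killing control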
# [14] = RCMB18 cell growth, single agent and combined, cisplatin and BGB IC40 combos (AID 1671462); conditions: RCMB18 medulloblastoma cells, stronger effect = higher value;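 also: cells exposed to compound for four days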
# [15] = CRL1545 cell growth, single agent and combined, cisplatin and BGB IC20 combos (AID 1671464); conditions: CRL1545 osteosarcoma cells, stronger effect = higher value;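 also: cells exposed to compound for 96 hours before readout; 0% = vehicle DMSO and 100% = high DMSO killing control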
# [16] = at 0.5 µM, stronger effect = higher value
# [17] = measured here: combination with BGB IC20, at 0.005 µM
# [18] = measured here: combination with BGB IC40, at 0.005 µM
# [19] = measured here: combination with BGB IC40, at 0.05 µM
# [20] = measured here: combination with cisplatin, at 0.5 µM, stronger effect = higher value
# [21] = measured here: combination with cisplatin, at 5 µM, stronger effect = higher value
# [22] = measured here: with BGB IC20 combination, at 0.5 µM
# [23] = measured here: with cisplatin IC20 combination, at 0.5 µM
# [24] = measured here: 5 uM single agent, at 5 µM
# [25] = measured here: combination with cisplatin, at 0.5 µM
# [26] = measured here: combination with cisplatin, at 5 µM
# [27] = measured here: with BGB IC20, at 0.5 µM
# [28] = measured here: with BGB IC20, at 5 µM
# [29] = measured here: with cisplatin IC20, at 0.5 µM
# [30] = measured here: with cisplatin IC20, at 5 µM
# [31] = measured here: combination with BGB at IC20, at 0.5 µM
# [32] = measured here: combination with cisplatin at IC20, at 0.5 µM
# [33] = measured here: combo with BGB at IC20, at 0.5 µM
# [34] = measured here: combo with cisplatin at IC20, at 0.5 µM
# [35] = measured here: inhibition with BGB combination, at 0.05 µM
# [36] = measured here: inhibition with cisplatin combination, at 0.05 µM
# [37] = measured here: BGB combination, at 0.5 µM
# [38] = measured here: BGB combination, at 5 µM
# [39] = measured here: cisplatin combination, at 0.5 µM
# [40] = measured here: cisplatin combination, at 5 µM
# [41] = BGB combination, concentration series, at 5 µM
# [42] = cisplatin combination, concentration series, at 5 µM
# [43] = measured here: combo with BGB IC20
# [44] = measured here: combo with cisplatin IC20
# [45] = cisplatin combination, at 0.5 µM
# [46] = measured here: BGB IC40 combination 0.05 uM, at 0.05 µM
# [47] = measured here: BGB IC40 combination, at 0.05 µM
structure (smiles),measurement,setting,value
Cc1ccc([N+](=O)[O-])cc1S(=O)(=O)N(C)/N=C\c1cnc2ccc(Br)cn12,inhibition,[1]; [16],61.9% (inactive)
same,inhibition,[1]; [17],-13.3%
same,inhibition,[1]; [18],-40.2%
same,inhibition,[1]; [19],-31.8%
same,inhibition,[1]; [20],56.3%
same,inhibition,[1]; [21],118%
same,inhibition,"[2]; BGB combo, at 5 µM",99.2%
same,inhibition,[2]; at 0.5 µM,94.3% (active)
same,inhibition,"[2]; cisplatin combo, at 5 µM",99.5%
same,inhibition,[2]; [22],94%
same,inhibition,[2]; [23],93.5%
same,inhibition,"[2]; single agent, at 5 µM",99.5%
same,inhibition,"[3]; BGB IC20 combo, at 0.005 µM",97.1%
same,inhibition,"[3]; BGB IC40 combo, at 0.005 µM",95.5%
same,inhibition,"[3]; BGB IC40 combo, at 0.05 µM",97.1%
same,inhibition,[3]; at 0.5 µM,-13.8% (inactive)
same,inhibition,"[3]; cisplatin combo, at 0.05 µM",97%
same,inhibition,"[3]; cisplatin combo, at 0.5 µM",-12.8%
same,inhibition,"[3]; cisplatin combo, at 5 µM",-10.7%
same,inhibition,[3]; [24],-35%
same,inhibition,[4]; at 0.5 µM,97.7% (active)
same,inhibition,[4]; [19],22.2%
same,inhibition,[4]; [25],94.2%
same,inhibition,[4]; [26],99.5%
same,inhibition,[5]; at 0.5 µM,95.7% (active)
same,inhibition,[5]; [27],97.6%
same,inhibition,[5]; [28],99.7%
same,inhibition,[5]; [29],99.5%
same,inhibition,[5]; [30],99.8%
same,inhibition,"[5]; single agent, at 5 µM",99.8%
same,inhibition,[6]; at 0.5 µM,94.2% (active)
same,inhibition,[6]; [31],89.1%
same,inhibition,[6]; [32],96.8%
same,inhibition,[7]; at 0.5 µM,92.1% (active)
same,inhibition,[7]; [33],88.3%
same,inhibition,[7]; [34],94.9%
same,inhibition,[8]; at 0.5 µM,64.8% (inactive)
same,inhibition,[8]; [35],-16.8%
same,inhibition,[8]; [36],-30.8%
same,inhibition,[9]; at 0.5 µM,89.4% (active)
same,inhibition,[9]; [25],92.7%
same,inhibition,[9]; [26],91.4%
same,inhibition,[10]; at 0.5 µM,79.4% (inactive)
same,inhibition,[10]; [37],72.5%
same,inhibition,[10]; [38],55.5%
same,inhibition,[10]; [39],86.1%
same,inhibition,[10]; [40],74.6%
same,inhibition,[11]; [41],89.5%
same,inhibition,[11]; at 0.5 µM,74.9% (inactive)
same,inhibition,[11]; [42],96.2%
same,inhibition,[12],80.6% (active)
same,inhibition,[12]; [43],72.4%
same,inhibition,[12]; [44],82.6%
same,inhibition,[13]; at 0.5 µM,-3% (inactive)
same,inhibition,[13]; [45],-27.5%
same,inhibition,"[13]; cisplatin combination, at 5 µM",-30.7%
same,inhibition,[13]; [46],-4.87%
same,inhibition,"[13]; single agent, at 5 µM",-15.9%
same,inhibition,[14]; at 0.5 µM,67.8% (inactive)
same,inhibition,"[14]; cisplatin combo, at 5 µM",70%
same,inhibition,[14]; [47],19.8%
same,inhibition,[14]; [25],52.5%
same,inhibition,"[14]; single agent, at 5 µM",76%
same,inhibition,[15]; at 0.5 µM,98% (active)
same,inhibition,[15]; [22],98.1%
same,inhibition,[15]; [23],97.9%
same,inhibition,"[15]; single agent, at 0.05 µM",-77.2%
same,inhibition,"[15]; single agent, at 5 µM",100%
O=C1N=c2ccccc2=C1c1c(O)[nH]c2ccccc12,inhibition,[1]; [16],-10.5% (inactive)
same,inhibition,[1]; [17],-1.18%
same,inhibition,[1]; [18],-11.2%
same,inhibition,[1]; [19],-2.67%
same,inhibition,[1]; [20],-21%
same,inhibition,[1]; [21],114%
same,inhibition,"[2]; BGB combo, at 5 µM",61%
same,inhibition,[2]; at 0.5 µM,5.47% (inactive)
same,inhibition,"[2]; cisplatin combo, at 5 µM",51.4%
same,inhibition,[2]; [22],16.4%
same,inhibition,[2]; [23],-3.78%
same,inhibition,"[2]; single agent, at 5 µM",45.3%
same,inhibition,"[3]; BGB IC20 combo, at 0.005 µM",11.6%
same,inhibition,"[3]; BGB IC40 combo, at 0.005 µM",12.6%
same,inhibition,"[3]; BGB IC40 combo, at 0.05 µM",98.1%
same,inhibition,[3]; at 0.5 µM,-13.3% (inactive)
same,inhibition,"[3]; cisplatin combo, at 0.05 µM",98%
same,inhibition,"[3]; cisplatin combo, at 0.5 µM",-8.2%
same,inhibition,"[3]; cisplatin combo, at 5 µM",-23.1%
same,inhibition,[3]; [24],-12.3%
same,inhibition,[4]; at 0.5 µM,38.6% (inactive)
same,inhibition,[4]; [19],-8.14%
same,inhibition,[4]; [25],68.7%
same,inhibition,[4]; [26],104%
same,inhibition,[5]; at 0.5 µM,-27.2% (inactive)
same,inhibition,[5]; [27],-36.8%
same,inhibition,[5]; [28],49.4%
same,inhibition,[5]; [29],-31.8%
same,inhibition,[5]; [30],19.9%
same,inhibition,"[5]; single agent, at 5 µM",73.7%
same,inhibition,[6]; at 0.5 µM,-38.8% (inactive)
same,inhibition,[6]; [31],-85.6%
same,inhibition,[6]; [32],-13.6%
same,inhibition,[7]; at 0.5 µM,-7.99% (inactive)
same,inhibition,[7]; [33],-0.15%
same,inhibition,[7]; [34],-18.7%
same,inhibition,[8]; at 0.5 µM,-2.76% (inactive)
same,inhibition,[8]; [35],-4.21%
same,inhibition,[8]; [36],-14.6%
same,inhibition,[9]; at 0.5 µM,-4.68% (inactive)
same,inhibition,[9]; [25],-7.54%
same,inhibition,[9]; [26],96.6%
same,inhibition,[10]; at 0.5 µM,0.62% (inactive)
same,inhibition,[10]; [37],-2.01%
same,inhibition,[10]; [38],38.1%
same,inhibition,[10]; [39],2.13%
same,inhibition,[10]; [40],46%
same,inhibition,[11]; [41],47.2%
same,inhibition,[11]; at 0.5 µM,-5.34% (inactive)
same,inhibition,[11]; [42],63.2%
same,inhibition,[12],-0.99% (inactive)
same,inhibition,[12]; [43],17.5%
same,inhibition,[12]; [44],-29.2%
same,inhibition,[13]; at 0.5 µM,-8.62% (inactive)
same,inhibition,[13]; [45],-4.64%
same,inhibition,"[13]; cisplatin combination, at 5 µM",99.5%
same,inhibition,[13]; [46],21.5%
same,inhibition,"[13]; single agent, at 5 µM",59.7%
same,inhibition,[14]; at 0.5 µM,50.6% (inactive)
same,inhibition,"[14]; cisplatin combo, at 5 µM",103%
same,inhibition,[14]; [47],-10.1%
same,inhibition,[14]; [25],81.1%
same,inhibition,"[14]; single agent, at 5 µM",98.9%
same,inhibition,[15]; at 0.5 µM,7.46% (inactive)
same,inhibition,[15]; [22],-4.11%
same,inhibition,[15]; [23],11.3%
same,inhibition,"[15]; single agent, at 0.05 µM",-37%
same,inhibition,"[15]; single agent, at 5 µM",95.5%
